Paper PMC11006913

Target: HOXB4 (Homo sapiens, UniProt P17483 148-234)
Test: PBM; 200 nM protein, PBS
Conditions: dsDNA, one strand shown

Chain of HOXB4 (Homo sapiens, UniProt P17483 148-234) (P17483 148-234): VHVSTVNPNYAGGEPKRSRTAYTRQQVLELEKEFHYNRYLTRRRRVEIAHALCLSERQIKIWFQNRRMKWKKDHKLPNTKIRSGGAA

Row | Sequence | binding signal
1 | AGCATTAG | 10.5 upbm affinity estimate (log intensity, higher = more binding, comparable within an allelic series)
2 | CCGTGCGC | 7.73 upbm affinity estimate (log intensity, higher = more binding, comparable within an allelic series)
3 | CTTAAGCA | 10.1 upbm affinity estimate (log intensity, higher = more binding, comparable within an allelic series)
4 | CCCGAGCC | 7.67 upbm affinity estimate (log intensity, higher = more binding, comparable within an allelic series)
5 | GCCTCTCC | 7.31 upbm affinity estimate (log intensity, higher = more binding, comparable within an allelic series)
6 | CAGTGTGC | 7.61 upbm affinity estimate (log intensity, higher = more binding, comparable within an allelic series)
7 | GGATTCCC | 7.58 upbm affinity estimate (log intensity, higher = more binding, comparable within an allelic series)
8 | GATTATTA | 12.9 upbm affinity estimate (log intensity, higher = more binding, comparable within an allelic series)
9 | AATATAAA | 10.6 upbm affinity estimate (log intensity, higher = more binding, comparable within an allelic series)
10 | ATTAAAGC | 11.7 upbm affinity estimate (log intensity, higher = more binding, comparable within an allelic series)
11 | ATTACTTA | 12.1 upbm affinity estimate (log intensity, higher = more binding, comparable within an allelic series)
12 | AAGCTCTC | 7.48 upbm affinity estimate (log intensity, higher = more binding, comparable within an allelic series)

Target: SHOX (Homo sapiens, UniProt O15266 103-189)
Test: PBM; 200 nM protein, PBS
Conditions: dsDNA, one strand shown

Chain of SHOX (O15266 103-189): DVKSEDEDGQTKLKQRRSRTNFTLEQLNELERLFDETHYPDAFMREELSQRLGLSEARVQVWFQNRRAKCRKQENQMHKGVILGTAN

Row | Sequence | binding signal
13 | GATTGAGA | 8.1 upbm affinity estimate (log intensity, higher = more binding, comparable within an allelic series)
14 | ACGTAATC | 8.86 upbm affinity estimate (log intensity, higher = more binding, comparable within an allelic series)
15 | AAACTAAG | 8.12 upbm affinity estimate (log intensity, higher = more binding, comparable within an allelic series)
16 | ATTATCCA | 9.69 upbm affinity estimate (log intensity, higher = more binding, comparable within an allelic series)
17 | AATCGTGT | 8.39 upbm affinity estimate (log intensity, higher = more binding, comparable within an allelic series)
18 | CTATCATC | 8.16 upbm affinity estimate (log intensity, higher = more binding, comparable within an allelic series)
19 | ATTGCTAC | 8.23 upbm affinity estimate (log intensity, higher = more binding, comparable within an allelic series)
20 | AATCGGTA | 8.66 upbm affinity estimate (log intensity, higher = more binding, comparable within an allelic series)
21 | ATCTATTG | 8.32 upbm affinity estimate (log intensity, higher = more binding, comparable within an allelic series)
22 | TAAATGGA | 8.78 upbm affinity estimate (log intensity, higher = more binding, comparable within an allelic series)
23 | CCAGATAA | 8.47 upbm affinity estimate (log intensity, higher = more binding, comparable within an allelic series)
24 | AAATATAA | 9.24 upbm affinity estimate (log intensity, higher = more binding, comparable within an allelic series)
25 | TTAGGAAA | 8.58 upbm affinity estimate (log intensity, higher = more binding, comparable within an allelic series)
26 | AATATCGA | 8.49 upbm affinity estimate (log intensity, higher = more binding, comparable within an allelic series)
27 | AATTTCGA | 8.68 upbm affinity estimate (log intensity, higher = more binding, comparable within an allelic series)
28 | AATGGTAC | 8.43 upbm affinity estimate (log intensity, higher = more binding, comparable within an allelic series)
29 | TAACGACA | 8.33 upbm affinity estimate (log intensity, higher = more binding, comparable within an allelic series)
30 | GAATTAGA | 9.8 upbm affinity estimate (log intensity, higher = more binding, comparable within an allelic series)
31 | AGTAAACG | 8.05 upbm affinity estimate (log intensity, higher = more binding, comparable within an allelic series)
32 | ATTATGCC | 9.49 upbm affinity estimate (log intensity, higher = more binding, comparable within an allelic series)
33 | ATTCATGA | 8.41 upbm affinity estimate (log intensity, higher = more binding, comparable within an allelic series)
34 | TCATAACA | 8.35 upbm affinity estimate (log intensity, higher = more binding, comparable within an allelic series)
35 | CCCATTTA | 8.95 upbm affinity estimate (log intensity, higher = more binding, comparable within an allelic series)
36 | GCATTAAA | 8.99 upbm affinity estimate (log intensity, higher = more binding, comparable within an allelic series)
37 | ACAATCAA | 8.45 upbm affinity estimate (log intensity, higher = more binding, comparable within an allelic series)
38 | GTTAGTCA | 8.37 upbm affinity estimate (log intensity, higher = more binding, comparable within an allelic series)
39 | CATTTTCC | 8.3 upbm affinity estimate (log intensity, higher = more binding, comparable within an allelic series)
40 | GCTGATGA | 8.21 upbm affinity estimate (log intensity, higher = more binding, comparable within an allelic series)

Target: HOXB4 (Homo sapiens, UniProt P17483 148-234, V174I)
Test: PBM; 200 nM protein, PBS
Conditions: dsDNA, one strand shown

Chain of HOXB4 (Homo sapiens, UniProt P17483 148-234, V174I) (P17483 148-234 V174I): as the sequence (P17483 148-234) above, with V27I counted along it

Row | Sequence | binding signal
41 | AGCATTAG | 10.7 upbm affinity estimate (log intensity, higher = more binding, comparable within an allelic series)
42 | CCGTGCGC | 7.75 upbm affinity estimate (log intensity, higher = more binding, comparable within an allelic series)
43 | CTTAAGCA | 10.1 upbm affinity estimate (log intensity, higher = more binding, comparable within an allelic series)
44 | CCCGAGCC | 7.83 upbm affinity estimate (log intensity, higher = more binding, comparable within an allelic series)
45 | GCCTCTCC | 7.24 upbm affinity estimate (log intensity, higher = more binding, comparable within an allelic series)
46 | CAGTGTGC | 7.69 upbm affinity estimate (log intensity, higher = more binding, comparable within an allelic series)
47 | GGATTCCC | 7.52 upbm affinity estimate (log intensity, higher = more binding, comparable within an allelic series)
48 | GATTATTA | 13.5 upbm affinity estimate (log intensity, higher = more binding, comparable within an allelic series)
49 | AATATAAA | 10.7 upbm affinity estimate (log intensity, higher = more binding, comparable within an allelic series)
50 | ATTAAAGC | 11.9 upbm affinity estimate (log intensity, higher = more binding, comparable within an allelic series)
51 | ATTACTTA | 12.5 upbm affinity estimate (log intensity, higher = more binding, comparable within an allelic series)
52 | AAGCTCTC | 7.53 upbm affinity estimate (log intensity, higher = more binding, comparable within an allelic series)

Target: PROP1 (Homo sapiens, UniProt O75360 56-141)
Test: PBM; 200 nM protein, PBS
Conditions: dsDNA, one strand shown

Chain of PROP1 (Homo sapiens, UniProt O75360 56-141) (O75360 56-141): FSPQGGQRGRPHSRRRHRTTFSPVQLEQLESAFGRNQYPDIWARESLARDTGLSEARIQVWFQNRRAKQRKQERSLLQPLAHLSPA

Row | Sequence | binding signal
53 | GCCTCTCC | 6.75 upbm affinity estimate (log intensity, higher = more binding, comparable within an allelic series)
54 | CAGTGTGC | 6.79 upbm affinity estimate (log intensity, higher = more binding, comparable within an allelic series)
55 | GGATTCCC | 6.63 upbm affinity estimate (log intensity, higher = more binding, comparable within an allelic series)
56 | AAGCTCTC | 6.71 upbm affinity estimate (log intensity, higher = more binding, comparable within an allelic series)

Target: PROP1 (Homo sapiens, UniProt O75360 56-141, R99H)
Test: PBM; 200 nM protein, PBS
Conditions: dsDNA, one strand shown

Chain of PROP1 (Homo sapiens, UniProt O75360 56-141, R99H) (O75360 56-141 R99H): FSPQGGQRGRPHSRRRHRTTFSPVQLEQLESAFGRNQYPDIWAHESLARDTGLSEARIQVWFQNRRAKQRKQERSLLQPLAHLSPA

Row | Sequence | binding signal
57 | GCCTCTCC | 6.63 upbm affinity estimate (log intensity, higher = more binding, comparable within an allelic series)
58 | CAGTGTGC | 6.58 upbm affinity estimate (log intensity, higher = more binding, comparable within an allelic series)
59 | GGATTCCC | 6.7 upbm affinity estimate (log intensity, higher = more binding, comparable within an allelic series)
60 | AAGCTCTC | 6.64 upbm affinity estimate (log intensity, higher = more binding, comparable within an allelic series)

Target: PROP1 (Homo sapiens, UniProt O75360 56-141, F88S)
Test: PBM; 200 nM protein, PBS
Conditions: dsDNA, one strand shown

Chain of PROP1 (Homo sapiens, UniProt O75360 56-141, F88S) (O75360 56-141 F88S): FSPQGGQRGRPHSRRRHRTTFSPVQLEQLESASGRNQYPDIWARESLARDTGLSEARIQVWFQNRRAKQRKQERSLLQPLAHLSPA

Row | Sequence | binding signal
61 | GCCTCTCC | 6.67 upbm affinity estimate (log intensity, higher = more binding, comparable within an allelic series)
62 | CAGTGTGC | 6.78 upbm affinity estimate (log intensity, higher = more binding, comparable within an allelic series)
63 | GGATTCCC | 6.49 upbm affinity estimate (log intensity, higher = more binding, comparable within an allelic series)
64 | AAGCTCTC | 6.84 upbm affinity estimate (log intensity, higher = more binding, comparable within an allelic series)
